From PubChem BioAssay (Tox21)
Inconclusive results are not listed. Values without a mark were called inactive. Unless noted, calls follow the shape of the full dose curve.

assay: qHTS assay to identify small molecule agonists of the NFkB signaling pathway - cell viability counter screen (AID 1159515); details: NFkB-bla ME-180 viability, CellTiter-Glo luminescence, 5 h; series mostly up to 61 µM; activity, negative = cytotoxic: at the top concentration; also: nearly all actives have a fitted effect of over 55% in size
Method in brief: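 Plate 2,000 NFkB-bla ME-180 cells/well; incubate overnight. Add compounds, 5 hr at 37 C. Add FRET substrate, 1.5 hr RT. Add CellTiter-Glo, 30 min RT; read luminescence.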
% is scaled to controls: 0 for no effect and ±100 for the full control effect.

| SMILES | activity, negative = cytotoxic |
| --- | --- |
| CN(C)CCCNCCC#N | 0.446% |
| CC(=O)OCC(=O)[C@@]1(O)[C@H](OC(C)=O)C[C@H]2[C@@H]3CCC4=CC(=O)C=C[C@]4(C)[C@@]3(F)[C@@H](O)C[C@@]21C | 0.501% |
| NS(=O)(=O)c1ccccc1OC(F)(F)F | 8.6% |
| O=C1OC(=O)c2cc(Oc3ccc4c(c3)C(=O)OC4=O)ccc21 | -2.26% |

assay: qHTS assay to identify small molecule agonists of the endoplasmic reticulum stress response signaling pathway (AID 1159516; active = well fitted activation curve with a large enough effect in the signal ratio in the repeat runs, not every such curve was filed as active; the % refers to the signal ratio); details: ESRE-bla HeLa, ER stress beta-lactamase reporter, 5 h; series mostly up to 61 µM; activation: at the top concentration
Method in brief: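 Beta-lactamase expression from the ER stress response element in HeLa reporter cells is quantified with the LiveBLAzer B/G FRET substrate, read at 405 nm excitation after 2 hr at room temperature, following 5 hr compound treatment at 37 C.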

| SMILES | activation |
| --- | --- |
| Cc1cc(C)cc([N+](=O)[O-])c1 | -3.03% [at 78.8 µM] |
| COc1cc([N+](=O)[O-])ccc1N | -2.3% |
| CCC(O)C(C)(C)C (configuration not stated) | -0.28% [at 78.8 µM] |
| OC(CCN1CCCCC1)(c1ccccc1)c1ccccc1 | 4.85% |
| Oc1ccccc1Cc1ccccc1O | 8.62% |
| O=c1[nH]c(=O)c2[nH]c(=O)[nH]c2[nH]1 | -2.27% [at 6.95 µM] |
| CN(C)CCCNCCC#N | -0.138% |
| Cc1ccc2c(c1)c1c3n2CCNC3CCC1 (configuration not stated) | 4.47% |
| C1=CCC(c2ccccc2)CC1 (configuration not stated) | -1.75% |
| Cc1ccccc1OCC1CO1 (configuration not stated) | 3.94% [at 78.8 µM] |
| CCCCCCCCCCCCCC(=O)OC | 1.14% |
| OC[C@@H](O)[C@H](O)[C@@H](O)[C@@H](O)CO | 0.827% |
| CC(C)COC(=O)CCCCC(=O)OCC(C)C | 2.37% |
| CCC1COC(=O)O1 (configuration not stated) | 0.303% |
| CCS(=O)(=O)CCn1c([N+](=O)[O-])cnc1C | 5.47% |
| CCCCCC1Nc2cc(C(F)(F)F)c(S(N)(=O)=O)cc2S(=O)(=O)N1 (configuration not stated) | 1.08% |
| CCCCCCCCOC(C)=O | 0.965% |
| O=C(Nc1cccc(C2=NCCN2)c1)Nc1cccc(C2=NCCN2)c1 | 0.123% [at 28.5 µM] |
| CC(=O)OCC(=O)[C@@]1(O)[C@H](OC(C)=O)C[C@H]2[C@@H]3CCC4=CC(=O)C=C[C@]4(C)[C@@]3(F)[C@@H](O)C[C@@]21C | -0.379% |

| SMILES | activation |
| --- | --- |
| CNC(=O)C(c1ccccc1)c1ccccc1 | -0.949% |
| CC(CC(=O)O)CC(C)(C)C (configuration not stated) | 2.01% |
| CCOc1ccc(NC(=O)OC(C)C)cc1OCC | -0.427% |
| NS(=O)(=O)c1ccccc1OC(F)(F)F | -1.81% |
| CC(=O)c1ccc2c(c1)CCCC2 | -5.2% |
| CCC1Nc2cc(Cl)c(S(N)(=O)=O)cc2S(=O)(=O)N1 (configuration not stated) | 0.62% |
| CCCCOC(=O)C(C)OC(=O)CCC (configuration not stated) | -1.57% |
| CC1=NN(c2ccc(S(=O)(=O)O)cc2)C(=O)C1N=Nc1ccccc1 (configuration not stated) | -2.89% |
| C=CCOCC(CO)(COCC=C)COCC=C | -1.58% |
| Nc1cc(Cl)cc(S(=O)(=O)O)c1O | -0.0761% [at 78.8 µM] |
| O=C1OC(=O)c2cc(Oc3ccc4c(c3)C(=O)OC4=O)ccc21 | 0.537% |
| O=C(Oc1ccccc1C(=O)O)c1ccccc1O | 1.43% |
| O=C(O)c1ccc(OCCN2CCCCC2)cc1 | -0.184% |
| CC(C)CCO | -2.54% |
| COCCOCCOCCOC | 2.25% |
| CC(=O)OC(C(=O)c1ccccc1)c1ccccc1 (configuration not stated) | -2.66% [at 78.8 µM] |
| N#CCCOCCOCCC#N | 3.42% |
| O=C(COCCOCCOCC(=O)Nc1c(I)cc(I)c(C(=O)O)c1I)Nc1c(I)cc(I)c(C(=O)O)c1I | 2.82% |
| C[CH2][Ge]([Cl])([CH2]C)[CH2]C | -4.01% [at 78.8 µM] |
